# This is a sample that favours compounds with a hit; in the whole collection about 1.3% have one here.
# Pin1 inh = human Pin1 inhibition; 0.009% of 390,000 active; Potency, µM (highest dose often 115 µM), inactives show at the top dose activity, negative = inhibition, most hits filed as inhibitors; AID 504891; Pin1 FP peptide displacement, HiFluor488, 10 min; active means well fitted inhibition curve with a large enough effect in the polarisation, with a control signal flat, not every such curve was filed as active; inconclusive means small, poorly fitted or top-dose-only effect, or effect the other way, or a change in a side signal; inactive means no such curve, though single readings can be large or run the other way; the % refers to the polarisation; further: potency means the concentration at half of the fitted maximal effect
# Target sequence (Q13526 whole entry, looked up): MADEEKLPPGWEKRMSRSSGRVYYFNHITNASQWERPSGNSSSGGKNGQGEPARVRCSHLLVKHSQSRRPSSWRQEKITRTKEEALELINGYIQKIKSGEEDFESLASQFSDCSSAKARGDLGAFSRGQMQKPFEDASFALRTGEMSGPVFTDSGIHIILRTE
# rTrxR1 inhibitor = inhibitors of rat thioredoxin reductase 1. O89049. recombinant rTrxR1, NADPH fluorescence consumption, selenite substrate. Potency, µM (series often up to 114 µM), for inactives: at the highest dose activity change, negative = inhibition, actives largely listed as inhibitors. 1% of 390,000 active. AID 588453; further: potency means the concentration at half of the fitted maximal effect; nearly all actives have a fitted effect of over 65% in size
#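 Rat TrxR1 (90 nM in the dispensed reagent) was pre-reduced with 400 uM NADPH for 5 min at room temperature, then incubated with compound for 15 min. After 400 uM selenite was added, NADPH fluorescence (Ex 340/Em 450 nm) was followed for 8 min.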
# TrxR1 substrate = substrates of rat thioredoxin reductase 1; AID 588456; Potency, µM (doses to about 114 µM), for the others: at the top dose activity change, negative = substrate turnover; purified TrxR1 substrate turnover, NADPH consumption readout; O89049; 0.01% of 390,000 active; further: potency means the concentration at half of the fitted maximal effect; nearly all actives have a fitted effect of over 50% in size
#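 Rat TrxR1, dispensed at 90 nM, was prereduced with 400 uM NADPH (final) for 5 min at ~22 deg C, then incubated with compound 15 min before 400 uM selenite. A first-read NADPH fluorescence drop versus no-compound background flagged substrates.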
# Giardia killer = Giardia lamblia killing; activity change, % at 7.66 µM, hits read low; Giardia lamblia trophozoite viability; 0.15% of 340,000 active; in the data active means activity change below about -80%; inconclusive means between about -30% and that limit;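 further: parasites exposed to compound for two days anaerobically before the ATP read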
#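 Giardia trophozoites, 100 cells per well, were exposed to compounds for 48 hrs at 37 deg C under anaerobic conditions; viability was then read as ATP content by bioluminescence after 15-30 min at room temperature.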
# GCN5L2 inh = inhibitors of human GCN5L2 histone acetyltransferase. Q92830. GCN5L2 HAT assay, ThioGlo1 CoA-SH fluorescence. Potency, µM (top dose mostly 58.9 µM), for the others: at the highest dose activity change, negative = inhibition, actives largely listed as inhibitors. 0.21% of 390,000 active. AID 504327; further: potency means the concentration at half of the fitted maximal effect
#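 Free CoA generated was detected with ThioGlo1 (50uM) fluorescence at Ex340nm/Em540nm, read immediately and after 20 min at room temperature. Enzyme, 20 nM in HEPES pH 7.5 buffer, saw compounds 15 min before adding 75uM H3(1-25) peptide and 70uM acetyl-CoA.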
# GALK inh = inhibitors of human galactokinase | Potency, µM (series often up to 57.5 µM), inactives show top-dose activity change, negative = inhibition, actives largely listed as inhibitors | Purified GALK, Kinase-Glo residual ATP luminescence | P51570 | 0.007% of 270,000 active; further: potency means the concentration at half of the fitted maximal effect
# Target sequence (P51570 whole entry, looked up): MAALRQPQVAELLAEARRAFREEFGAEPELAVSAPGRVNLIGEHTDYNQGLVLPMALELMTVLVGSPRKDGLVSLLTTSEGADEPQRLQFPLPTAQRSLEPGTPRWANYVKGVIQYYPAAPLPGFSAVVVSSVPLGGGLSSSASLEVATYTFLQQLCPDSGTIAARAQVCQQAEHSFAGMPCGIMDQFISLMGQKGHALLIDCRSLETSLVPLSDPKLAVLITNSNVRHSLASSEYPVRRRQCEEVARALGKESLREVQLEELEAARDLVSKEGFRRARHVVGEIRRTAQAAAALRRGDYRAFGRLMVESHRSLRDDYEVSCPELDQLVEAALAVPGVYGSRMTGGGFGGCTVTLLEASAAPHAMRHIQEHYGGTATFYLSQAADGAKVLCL
#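 The enzyme phosphorylates galactose (100 uM) using ATP (35 uM); inhibition is detected as higher residual ATP, quantified by bioluminescence after 1 h reaction at room temperature, pH 8.0.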
# The depositor's hits bear a star; i = inactive; ? = inconclusive; nt = not tested or not shown; [ ] = another dose, or the depositor's remark. Unless noted, the call rests on the fitted dose curve; in most records, active means well fitted curve in the direction sought with a large enough effect; inconclusive means small, poorly fitted or top-dose-only effect, or another doubt; inactive means no such curve, though single readings can be large; an effect the other way counts as inactive or inconclusive. On the % scale 0 is the no-effect control and ±100 the full control effect.
SMILES,Pin1 inh,rTrxR1 inhibitor,TrxR1 substrate,Giardia killer,GCN5L2 inh,GALK inh
C/C=C/C=C\C(=O)Nc1cccc(C2=NOC3(C2)C[C@H](C(N)=O)N(C(=O)CC#N)C3)c1 (stereo not given in full),17.0%,22.4µM*,1.2%,11.7,26.7%,-0.7%
O=C(COC(=O)c1ccc([N+](=O)[O-])o1)Nc1ccc(Br)cc1F,5.9%,5.01µM*,-6.5%,?,-6.3%,nt
S=c1[nH]cc(-c2ccccc2)n1-c1ccccc1,-12.5%,-21.9%,-4.0%,4.9,3.55µM*,1.2%
CC(=O)Nc1ccccc1OC1=N[S+](=O)([O-])c2ccccc21,0.9%,nt,nt,nt,nt,nt
COc1cc(NC(=O)C(OC(=O)CNC(=O)c2ccccc2)c2ccccc2)c(OC)cc1Cl (stereo not given),-0.5%,nt,nt,nt,nt,nt
CCN(CC)S(=O)(=O)c1cc(NC(=O)c2cc([N+](=O)[O-])ccc2N2CCOCC2)ccc1C,4.4%,13.5%,-4.2%,3.9,-7.2%,-8.7%
O=C(Nc1cccc(C(=O)O)c1)/C(=C/c1cccc([N+](=O)[O-])c1)NC(=O)c1cccc(Br)c1,-6.4%,12.7%,2.0%,?,nt,nt
O=C(N/N=C/c1ccc(N2CCOCC2)o1)c1ccccc1[N+](=O)[O-],13.9%,8.91µM*,-18.1%,6.0,-15.3%,1.8%
N#CC1(NC(=O)COC(=O)c2nccnc2N)CCCCC1,-8.9%,23.8%,408.4%,-9.8,-8.1%,nt
O=C(c1ccc(S(=O)(=O)N2CCOCC2)cc1)N(c1ccc(F)cc1)C1C=CS(=O)(=O)C1 (stereo not given),-4.2%,10.8%,8.5%,-1.6,-29.7%,0.3%
COc1ccc2c(c1)CCc1c(C(=O)N3CCOCC3)noc1-2,-0.6%,20µM*,-1.9%,3.9,-7.9%,0.5%
COc1ccc(N(C(=O)c2ccc(S(=O)(=O)N3CCOCC3)cc2)C2C=CS(=O)(=O)C2)cc1 (stereo not given),7.3%,21.8%,5.1%,38.3,2.24µM*,-0.1%
O=C1C=CC(=Nc2ccc3c(c2)Cc2cc(F)ccc2-3)O1,-1.9%,3.16µM*,6.0%,-19.5,nt,nt
C=CSc1sc(Cl)c(N2CCOCC2)c1[N+](=O)[O-],-3.3%,-9.4%[57.1 µM],2.8%[57.1 µM],-13.4,-9.7%,2.0%
O=C(/C=C/c1ccccc1)NC(NC(=S)Nc1ccc(Cl)cc1)C(Cl)(Cl)Cl (stereo not given),0.5%,2.7%,3.5%,25.5,-10.5%,-1.7%
Cc1c(Br)cc(F)c([S+](=O)([O-])N2CCN([S+](=O)([O-])c3ccc4c(c3)OCCO4)CC2)c1F,1.8%,nt,nt,nt,nt,nt
O=C(/C=C/c1ccccc1Cl)c1ccccc(=O)c1O,11.5%,35.5µM*,-7.2%,1.9,-17.3%,nt
CC(C)Nc1ccc(-c2nc(-c3ccco3)no2)cc1[N+](=O)[O-],-1.7%,9.2%,1.0%,nt,-13.4%,nt
CCC1Sc2ccc(S(=O)(=O)CCC(=O)Nc3ccccc3Cl)cc2NC1=O (stereo not given),-0.1%,12.3%[57.1 µM],7.6%[57.1 µM],-9.7,-3.2%,8.0%
CCOc1ccc(-c2cc(C(=O)Oc3ccc(C#N)cc3)no2)cc1,1.3%,-2.4%,7.4%,nt,-10.6%,nt
O=C(N/N=C/c1ccc(N2CCCCC2)o1)c1ccccc1[N+](=O)[O-],-6.1%,10µM*,-1.7%,16.8,-10.6%,2.6%
O=C1N(c2ccccc2)C[C@@H]2C[C@@H](c3cccs3)N3CCC[C@@]123,1.5%,20µM*,3.8%,-1.1,-3.7%,4.6%
CC(=O)Oc1ccc(N2C(=O)C3C(C2=O)C2(C)C=CC3(C)O2)cc1 (stereo not given),nt,nt,nt,nt,?,-1.3%
Cc1ccc(S(=O)(=O)N2CCN(c3nc(-c4ccnnc4)nc4ccccc34)CC2)cc1,2.9%,?,8.7%,-3.2,nt,nt
Oc1cccc(-c2nc3ncccn3c2Nc2cccc(C(F)(F)F)c2)c1,-2.9%,13.4%,88.8%,nt,-12.4%,nt
SMILES,Pin1 inh,rTrxR1 inhibitor,TrxR1 substrate,Giardia killer,GCN5L2 inh,GALK inh
CCOC(=O)C1CCN(Cc2ccc(O)c3ncccc23)CC1,-2.4%,7.08µM*,8.3%,-21.7,0.7%,-1.2%
CCc1ccc(/C=C/C(=O)C2C(=O)c3ccccc3C2=O)cc1,-15.4%,-20.8%,-20.0%,-81.7*,?,-1.8%
O=C(CCS(=O)(=O)c1ccccc1)N1CCCc2ccccc21,4.5%,70.8µM*,-0.1%,-4.0,-0.9%,-2.0%
Nc1nnc(CC(=O)N/N=C/c2cc([N+](=O)[O-])cc(Br)c2O)s1,?,35.5µM*,-13.5%,1.9,0.2%,-1.8%
CN1CCN(C(c2ccc(C(F)(F)F)cc2)c2ccc3cccnc3c2O)CC1 (stereo not given),-10.9%,6.31µM*,-1.0%,8.9,-1.5%,0.4%
Cc1ccc2cc(CN(CCN3CCOCC3)Cc3nnnn3Cc3ccco3)c(=O)[nH]c2c1C,-2.7%,-26.0%,2.2%,12.7,0.9%,-1.2%
Cc1c(C)c2cc(Cl)c(O)c(CN3CCN(C)CC3)c2oc1=O,5.7%,175.1%[57.1 µM],i,0.0,25.1µM*,3.4%
N#CN1CCC(N[S+](=O)([O-])c2cccc(F)c2)CC1,-2.7%,nt,nt,nt,nt,nt
O=C(CCN1CCCCC1)c1ccc2c(c1)OCCO2,8.1%,0.316µM*,21.0%,-0.9,0.2%,1.6%
CCOc1cccc(C2C=C(c3ccc4c(c3)OCO4)NC(c3ccc(Cl)cc3)N2)c1O (stereo not given),-1.5%,-8.5%,-6.3%,-18.6,nt,nt
CC(C)c1ccc2c(c1)-c1ccccc1S(=O)(=O)N2CC(=O)N1CCCCC1,23.9%,19.2%,-2.4%,nt,-1.3%,nt
O=C(COC(=O)c1ccco1)NCc1ccc(Cl)cc1Cl,2.4%,79.4µM*,-1.2%,0.9,-0.8%,nt
Cc1c(C)c2ccc(OCC(=O)Nc3ccccn3)c(C)c2oc1=O,-0.9%,26.2%,19.0%,-98.0*,0.9%,?
CSc1nc(-c2cccs2)c(C#N)c(=O)[nH]1,13.1%,23.0%[57.1 µM],8.2%[57.1 µM],-5.3,-5.3%,nt
C/C=C/C=C/C(=O)N1CC2(CC(c3cccc(NC(=O)CCCCC)c3)=NO2)C[C@H]1C(N)=O (stereo not given in full),4.5%,28.2µM*,0.0%,-18.4,-5.2%,3.4%
CCCCC1CCC(C(=O)N(C)CC(=O)Nc2cccc(F)c2)CC1 (stereo not given),1.1%,-23.3%,-22.5%,7.5,-3.8%,7.1%
O=C(C[N+]12CCCc3cccc(c31)CCC2)c1ccc2ccc3cccc4ccc1c2c34,nt,?,23.7%,nt,nt,nt
CCOC(=O)c1c(N2C(=O)Nc3cc(Cl)c(Cl)cc3N2O)sc2c1CCCCC2,53.6µM*,-12.1%,-9.4%,-9.7,?,1.1%
COC(=O)c1c(NC(=O)COC(=O)c2ccc(Cl)cc2[N+](=O)[O-])sc2c1CCCCC2,2.3%,-14.8%,-10.6%,6.9,28.2µM*,0.1%
CN(C)C(=O)NC1c2ccccc2-c2ccccc21,-4.6%,-8.3%,-10.1%,-14.5,-3.7%,-2.3%

# Screens (PubChem BioAssay)
